Shown are actives, neighbours in structure and some others; about 21% of the full set was active somewhere.
NS1 function inh = qHTS Assay for Inhibitors of Influenza NS1 Protein Function | Potency, µM (top dose mostly 46.1 µM) | hit rate 0.4% among 270,000 | AID 2326, 2010; calls by dose curve; also: actives are rising curves; nearly all actives have a fitted effect of over 50% in size
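Compounds were scored for reversing the slow growth caused by influenza A NS1 in S. cerevisiae, measured by optical density at 600 nm. Assay medium contained 2% galactose at pH 6.0; NS1-free yeast of the same strain were the positive control.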
Pf growth 96h = Primary qHTS for delayed death inhibitors of the malarial parasite plastid, 96 hour incubation | P. falciparum luciferase reporter growth, 96 h | Potency, µM (series often up to 28.7 µM), usual class: inhibitors | hit rate 6.9% among 320,000
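Parasite growth measured via integrated firefly luciferase reporter in P. falciparum. Infected erythrocytes at 2% hematocrit, 0.05% parasitemia final were treated 96 hours at 37 C under 5% CO2, and luminescence was read.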
Shiga toxin inh = A qHTS for Small Molecule Inhibitors of Shiga Toxin; Vero cells, Shiga toxin protein synthesis inhibition reporter; inhibition, % at 38.7 µM; hit rate 9.2% among 290,000; AID 2315, 2010; in the data active = inhibition mostly above about 28%, no sharp cut-off; inactive = mostly below about 43%
Giardia FBPA inh = qHTS Assay for Inhibitors of Fructose-1,6-bisphosphate Aldolase from Giardia Lamblia; Potency, µM (series often up to 59.6 µM), usual class: inhibitors; hit rate 0.71% among 290,000; A8B2U2; purified Giardia FBPA; also: nearly all actives have a fitted effect of over 55% in size
Target sequence (A8B2U2 whole entry, looked up): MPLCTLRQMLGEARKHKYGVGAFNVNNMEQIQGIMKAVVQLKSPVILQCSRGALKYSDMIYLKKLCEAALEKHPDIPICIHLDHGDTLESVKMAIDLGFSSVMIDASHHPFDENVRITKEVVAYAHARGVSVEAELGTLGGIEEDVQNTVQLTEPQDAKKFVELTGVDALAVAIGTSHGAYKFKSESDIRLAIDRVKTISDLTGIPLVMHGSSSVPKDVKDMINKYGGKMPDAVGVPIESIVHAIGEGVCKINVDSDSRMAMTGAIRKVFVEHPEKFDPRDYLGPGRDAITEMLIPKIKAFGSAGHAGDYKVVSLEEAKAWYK
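Giardia FBPA (40 nM reagent) was preincubated 10 min at RT with compound (up to 57.5 uM final), then substrate plus GAPDH/TPI/NAD/arsenate coupling system with diaphorase/resazurin was added; resorufin fluorescence (525/598 nm) was read after 20 min.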
CHX counter = Cycloheximide Counterscreen for Small Molecule Inhibitors of Shiga Toxin; cell reporter, cycloheximide protein synthesis inhibition counterscreen; max response, %; hit rate 12% among 300,000; AID 2314, 2010; in the data active = max response mostly above about 13%, no sharp cut-off; inactive = mostly below about 14%; also: read at 38.3 µM for the half of the compounds with a filed dose
Pf growth 48h = Primary qHTS for delayed death inhibitors of the malarial parasite plastid, 48 hour incubation | P. falciparum luciferase growth in erythrocytes, 48 h | Potency, µM (series often up to 28.7 µM), most hits filed as inhibitors | hit rate 5.9% among 310,000
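Parasite viability was followed by luminescence of a genomically integrated firefly luciferase. Cultures held 0.1% parasitemia at 2% hematocrit (final), incubated under 5% CO2 at 37 C.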
Large screens that a line does not name were inactive. Unless noted, calls follow the shape of the dose curve; as a rule, active = well fitted curve in the direction sought with a large enough effect; inconclusive = small, poorly fitted or top-dose-only effect, or another doubt; inactive = no such curve, though single readings can be large; an effect the other way counts as inactive or inconclusive.

O=C(Nc1ncc2c(n1)-c1ccccc1CC2)C1CC1	Pf growth 96h inconclusive, Pf growth 48h inconclusive (no result: NS1 function inh)
COc1cc(/C=C2\C(=O)N(c3ccccc3)N=C2C)ccc1Oc1ccc([N+](=O)[O-])cc1[N+](=O)[O-]	Pf growth 96h 10.4µM
COC(=O)c1ccc(C2/C(=C(/O)c3ccc4c(c3)CC(C)O4)C(=O)C(=O)N2Cc2cccnc2)cc1 (stereo not given)	Pf growth 96h inconclusive
CC(=O)c1ccc(NC2=C(N3CCOCC3)C(=O)c3ccccc3C2=O)cc1	Pf growth 96h 0.52µM, Giardia FBPA inh inconclusive, Pf growth 48h 0.83µM
N#Cc1ccccc1NC(=O)COC(=O)c1c[nH]c2ccccc12	Pf growth 48h inconclusive (no result: NS1 function inh, Shiga toxin inh, Giardia FBPA inh, CHX counter)
CC(C)c1c(C(=O)N/N=C/c2ccccc2OCc2c(F)cccc2Cl)nnn1-c1nonc1N	Pf growth 48h inconclusive
C[C@H]1CN=C(Nc2ccccc2)N1CCc1ccccc1	Pf growth 48h inconclusive (no result: NS1 function inh, Shiga toxin inh, Giardia FBPA inh, CHX counter)
Cc1cnc([N+](=O)[O-])n1CCOC(=O)NC(=O)c1ccccc1	Pf growth 96h inconclusive (no result: NS1 function inh)
O=C1c2ccccc2-c2ccc(N(Cc3ccc(Br)cc3)Cc3ccc(Br)cc3)cc21	none (no result: Pf growth 96h, Shiga toxin inh, Giardia FBPA inh, CHX counter, Pf growth 48h)
CC(=O)Nc1ccc(S(=O)(=O)NCc2ccc(C(=O)NCc3ccc(Cl)cc3)cc2)cc1	Pf growth 96h inconclusive (no result: Pf growth 48h)
Cn1c(SCC(=O)NC2CCCCC2)nnc1-c1ccccc1O	Pf growth 96h inconclusive (no result: Giardia FBPA inh)
CC(C)C(=O)N1CCN(c2nc(-c3ccccc3)c3c(c2C#N)CCCC3)CC1	Pf growth 96h 8.28µM (no result: Pf growth 48h)
O=C1C(=O)N(Cc2cccnc2)C(c2cccc(O)c2)/C1=C(\O)c1ccc2c(c1)OCCO2 (stereo not given)	Shiga toxin inh 74.2, CHX counter 24.5
CCOCCCNC(=O)c1ccc(OC)c(OC2CCN(C(C)C)CC2)c1	Pf growth 96h 15µM
Oc1ccc(/C=N/N2CCCCC2)c(O)c1	Shiga toxin inh 107, CHX counter 49
CCC[C@H]1COCCS(=O)(=O)N1Cc1ccc(Br)cc1	none
COC(=O)c1cccc(C23CC4(C2)[C@H](CN(Cc2cccnc2)[C@@H]4c2ccccc2)C3c2ccc(Cl)nc2)c1 (stereo not given in full)	Pf growth 96h 11.7µM, Pf growth 48h 13.1µM
COC(=O)N1CCC[C@@]2(CCN(c3ncccn3)C2)C1	none (no result: NS1 function inh, Pf growth 96h, Shiga toxin inh, CHX counter, Pf growth 48h)
NC1=NC[C@@H](Cc2ccc(O)cc2)N1CCc1cccc(F)c1	Pf growth 96h 1.9µM, Pf growth 48h 10µM
CC1Cc2cc(/C(O)=C3/C(=O)C(=O)N(Cc4cccnc4)C3c3cccc(O)c3)ccc2O1 (stereo not given)	Shiga toxin inh 66.1, CHX counter 34.3 (no result: Giardia FBPA inh)
COc1cccc(NC(=O)CN2C(=O)NC3(CCCc4ccccc43)C2=O)c1 (stereo not given)	Pf growth 96h 4.7µM (no result: NS1 function inh, Shiga toxin inh, Giardia FBPA inh, CHX counter)
COc1ccc(CC(=O)Nc2nc(-c3cccnc3)cs2)cc1	none
NC1=NC[C@@H](Cc2ccc(O)cc2)N1CCc1cc(C(F)(F)F)cc(C(F)(F)F)c1	Pf growth 96h 3.3µM, Pf growth 48h 5.9µM
COc1cccc(/C=C2\SC(=O)N(CCC(=O)NCCCn3ccnc3)C2=O)c1	none
CCN(C(=O)C(C)Cl)c1ccccc1 (stereo not given)	none (no result: NS1 function inh)
COCc1ccc(C(=O)NC2CC(C)(C)Cc3c2cnn3-c2ccc(OC)cc2)o1 (stereo not given)	none (no result: Giardia FBPA inh)
CN1CCN(C(=S)c2ccc(-c3cc(Cl)ccc3Cl)o2)CC1	Pf growth 48h inconclusive
COc1ccc(-n2cnc3sc4c(c3c2=O)CCCC4)cc1	Shiga toxin inh 72
COc1ccc(CCn2c(=N)c(C(=O)NCC3CCCO3)cc3c(=O)n4ccccc4nc32)cc1OC (stereo not given)	Pf growth 96h inconclusive, Pf growth 48h inconclusive (no result: Giardia FBPA inh)
CCCCC[C@]12Cc3cc(OC)c(OC)cc3[C@H](O1)c1c(cc(C)oc1=O)O2	Pf growth 96h inconclusive
CSCC[C@H](NS(=O)(=O)c1ccc(C)cc1)C(=O)N1CCC(C(=O)N[C@H](C(=O)O)c2ccccc2)CC1	none
O=C(CN1C(=O)c2ccccc2C1=O)[C@@H](O)CN1C(=O)c2ccccc2C1=O	none (no result: Pf growth 96h, Shiga toxin inh, Giardia FBPA inh, CHX counter, Pf growth 48h)
Cc1cc(NC(=O)C2CCCCC2)nc2c1c(=O)oc1ccccc12	Pf growth 96h 6.6µM
O=C(c1ccccc1)N1N=C(C(F)(F)F)CC1(O)c1ccc(F)cc1 (stereo not given)	Shiga toxin inh 58.8, CHX counter 25.1
COc1ccccc1Nc1nc2nonc2[nH]c1=O	Giardia FBPA inh inconclusive
COC(=O)N1CCC2(CCN(C(=O)Nc3cccc(C#N)c3)CC2)CC1	none (no result: NS1 function inh, Pf growth 96h, Shiga toxin inh, CHX counter, Pf growth 48h)
CC(C)(C)NC(=O)COC(=O)c1ccc(O)cc1	CHX counter 17
O=C(NCC1CCCO1)C(c1ccncc1)N(Cc1cccs1)C(=O)CN1C(=O)c2ccccc2S1(=O)=O (stereo not given)	CHX counter 11
CCN(CC(=O)NC(=O)Nc1ccccc1F)Cc1ccccc1	none (no result: NS1 function inh, Shiga toxin inh, Giardia FBPA inh, CHX counter)
COc1ccccc1C(=O)NC(=O)OCCn1c(C)cnc1[N+](=O)[O-]	Pf growth 96h 9.3µM (no result: NS1 function inh)
Nc1nonc1-n1nnc(C(=O)N/N=C/c2ccc(OCc3ccccc3F)cc2)c1CNc1ccccc1	CHX counter 17
COc1ccc(C(NC(=O)CN2C(=O)NC3(CCc4ccccc43)C2=O)c2ccccc2)cc1 (stereo not given)	Pf growth 96h inconclusive, Pf growth 48h 12µM (no result: NS1 function inh, Shiga toxin inh, Giardia FBPA inh, CHX counter)
O=C(CCCN1C(=O)S/C(=C\C=C\c2ccccc2)C1=O)Nc1ccc(O)cc1	Shiga toxin inh 148, CHX counter 44, Pf growth 48h inconclusive
CC(C)N(CCNC(=O)C1CCCN(c2ncnc3c2nc2n3CCCCC2)C1)Cc1ccccc1 (stereo not given)	Pf growth 48h inconclusive
Cc1onc(-c2c(F)cccc2Cl)c1C(=O)Nc1nc2c(s1)CCCC2	Pf growth 48h inconclusive
Cc1cc(C)cc(-n2ncc3c2CCCC3NC(=O)CN2CCCC2=O)c1 (stereo not given)	Pf growth 96h inconclusive (no result: Giardia FBPA inh)
CN(C)S(=O)(=O)c1ccc(Nc2ccc(-c3ccc4c(c3)OCCO4)nn2)cc1	Pf growth 96h 5.9µM, Pf growth 48h inconclusive
CCOC(=O)c1c(NC(=O)COC(=O)c2ccncc2)sc(C)c1C	none (no result: NS1 function inh)
COc1ccc(-n2c(SCC(=O)NCc3ccco3)nc3sc4c(c3c2=O)CCN(C)C4)cc1	Pf growth 96h inconclusive, Giardia FBPA inh inconclusive, Pf growth 48h inconclusive
COc1ccc(-n2c(SCC(=O)O)nc3sc4c(c3c2=O)CCCC4)cc1	none
Cc1ccc(COc2cccc(/C=N/NC(=O)c3nnn(-c4nonc4N)c3C)c2)cc1	CHX counter 15
COc1ccc(/C=C2\SC(=O)N(CC(=O)NCCCn3ccnc3)C2=O)cc1	Shiga toxin inh 19, CHX counter 65
CCC(=O)Nc1ccc(S(=O)(=O)Nc2ncccn2)cc1	Pf growth 96h 9.3µM (no result: Pf growth 48h)
COc1ccc(OC)c(/C=N/N(C)c2ccccc2)c1	CHX counter 36 (no result: Pf growth 96h, Pf growth 48h)
Cc1ccc2nc(NC(=O)CN3CCOCC3)sc2c1	Shiga toxin inh 64, CHX counter 33
